MARV entry inh: blocks Marburg virus binding to or entry into cells. Marburg virus pseudotyped entry inhibition, cell reporter. Potency, µM (doses to about 37.8 µM), without a hit: top-dose activity change, negative = inhibition, usual class: inhibitors. 300,000 tested, 1.8% active. AID 540276; calls by dose curve; tested in HEK293 cells; further: potency means the concentration at half of the fitted maximal effect; on the % scale 0 is the no-effect control and ±100 the full control effect
CHX counter: counter-screen hit for Shiga toxin inhibitors, cycloheximide; cell reporter, cycloheximide protein synthesis inhibition counterscreen; max response, %; 300,000 tested, 12% active; AID 2314; in the data active means max response mostly above about 13%, no sharp cut-off; inactive means mostly below about 14%; further: read at 38.3 µM for the half of the compounds with a filed dose; 0% is about no effect
AMA1 RON2 block: disrupts binding of P. falciparum AMA1 to RON2; 360,000 tested, 0.2% active; AID 720542; Potency, µM (series often up to 58.2 µM), for inactives: at the highest dose activity change, negative = inhibition, most hits filed as inhibitors; AlphaScreen AMA1-biotinylated RON2 peptide binding; active means well fitted inhibition curve with a large enough effect; inconclusive means small, poorly fitted or top-dose-only effect; inactive means no such curve, though single readings can be large or run the other way;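 further: potency means the concentration at half of the fitted maximal effect; 0% = vehicle wells and -100% = peptide control; nearly all actives have a fitted effect of over 45% in size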
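AMA1 (3D7) with his tag at 25 nM final met compounds first, then biotinylated RON2 peptide at 25 nM; detection used donor plus acceptor beads, 10 µg/mL apiece, read by AlphaScreen after 30 min at room temperature.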
Lassa entry inh: Lassa virus entry inhibition. Lassa virus pseudotype entry inhibition, cell reporter. Potency, µM (titrated, usually from 37.9 µM), for inactives: at the highest dose activity change, negative = inhibition, actives largely listed as inhibitors. 300,000 tested, 1.2% active. AID 540256; calls by dose curve; tested in HEK293 cells; further: potency means the concentration at half of the fitted maximal effect; on the % scale 0 is the no-effect control and ±100 the full control effect; nearly all actives have a fitted effect of over 50% in size
Shiga toxin inh: inhibitors of Shiga toxin in Vero cells. Vero cells, Shiga toxin protein synthesis inhibition reporter. inhibition, % at 38.7 µM. 290,000 tested, 9.2% active. AID 2315; in the data active means inhibition mostly above about 28%, no sharp cut-off; inactive means mostly below about 43%; further: 0% is about no effect
Numbers without * were called inactive; u = inconclusive; x = no result shown; + = active, no number; ! = not confirmed by another sample; [ ] = remark or other dose. The entries come from a sample that favours hits as a whole.

SMILES	MARV entry inh	CHX counter	AMA1 RON2 block	Lassa entry inh	Shiga toxin inh
CC(Oc1ccccc1)C(=O)Nc1nnc(C2CCCCC2)s1 (stereo not given)	1%[46.1 µM]	49*	-11%	20%	130*
CCc1cc(/C(Cc2csc(C)n2)=N/O)c(O)cc1O	u	-2	0%	u	-24
Brc1ccc(-c2cn3ccccc3n2)s1	u	32*	-20%	u	70*
Cc1cc(C)n2nc(CCCCc3nc4nc(C)cc(C)n4n3)nc2n1	x	-2	x	x	-6
CN(C)CCCNc1nc2cc(-c3cnn(C)c3)sc2c(=O)n1C	x	x	-3%	x	x
CC(/C=C/c1ccccc1)=N\NC(=O)c1ccc2c(c1)OCCO2	u	50*	38%	u	48*
O=C(c1ccc2c(c1)OCCCO2)c1cccs1	22%	31*	0%	u	44*
Cn1cc(Br)c(C(=O)n2cc(Br)cn2)n1	-3%[46.1 µM]	1	-7%	-9%	19
COC(=O)c1ccc(OCC(=O)NC2CCCCCC2)cc1	x	25	0%	x	39*
O=C(/C=C/c1ccco1)NCc1ccc2c(c1)OCO2	-7%[46.1 µM]	16	5%	6%[46.1 µM]	11
CCC(CC)c1nnc(NC(=O)Cc2ccccc2[N+](=O)[O-])s1	-2%[46.1 µM]	-5	-10%	-8%	-2
CCOc1ccc(Nc2nc3ccccc3n2C)cc1	13%	x	-5%	-1%	x
Cc1nc(Nc2nc(CSc3ccc(Cl)cc3)cc(=O)[nH]2)nc2ccccc12	7%	7	-1%	13%	-15
COc1ccc(CCNC(=O)C(C)n2nc(C)c3c(C)n(-c4ccc(C)cc4)nc3c2=O)c(OC)c1 (stereo not given)	u	10	-4%	u	-7
O=c1c2ccccc2cnn1-c1nc2ccccc2s1	-4%	x	x	x	x
Cc1ccnc(N2C(=O)c3cccc4c([N+](=O)[O-])ccc(c34)C2=O)c1	21µM*	-1	2%	u	-6
COc1cc(-c2noc(-c3cccc(Cl)c3)n2)cc(OC)c1OC	15%	-1	9%	13%	-9
CC1=CC(=NOC(=O)c2cccc([N+](=O)[O-])c2)C=C(C)C1=O	-4%	23*	8%	-4%	45
COc1ccccc1CC(=O)Nc1ccc(-c2nnc(-c3ccco3)o2)cc1	-25%	24*	12%	-21%	47
CC(C)(C)c1ccc(C(=O)CCCSC2=C(C#N)C(c3ccco3)C3=C(CCCC3=O)N2)cc1 (stereo not given)	u	4	-5%	u	-2
COc1ccc(S(=O)(=O)N2CCC(C(=O)N[C@@H](C)C(=O)NCc3cccnc3)CC2)cc1	x	x	-2%	x	x
Cc1onc(-c2ccccc2Cl)c1C(=O)NCc1ccccc1F	x	0	-8%	x	-9
O=C(NCCNC(=O)c1cc(OCC(F)(F)F)ccc1OCC(F)(F)F)Nc1ccc(Cl)cc1	13%	28*	27%	u	39
CCC(=O)NCCc1nc2cc(NC(=O)COc3ccccc3)ccc2n1C	5%[46.1 µM]	29*	-4%	29%	78*
Cc1ccc(Nc2nc(-c3ccncc3)nc3ccccc23)cc1	2.2µM*	-2	4%	1%	25
SMILES	MARV entry inh	CHX counter	AMA1 RON2 block	Lassa entry inh	Shiga toxin inh
CCCCn1c(C(C)NC(=O)CC)nc2ccccc21 (stereo not given)	x	0	-3%	x	-3
CCOC(=O)c1c(C)[nH]c(CCC(=O)NCCCN2CCN(c3ccccc3F)CC2)c1C	x	x	x	11%[46.1 µM]	x
Cc1ccc(/C=N/n2c(COc3ccccc3)n[nH]c2=S)s1	8%	4	55%	6.5µM*	-15
CC/C(Cc1ccccc1)=N\NC(=O)c1cc([N+](=O)[O-])cc([N+](=O)[O-])c1	x	2	77%	x	-4
CCCCCC[n+]1c(-c2ccccc2)csc1Nc1ccccc1	12%	-7	-5%	-11%	-6
CCOC(=O)C1CCN(Cc2nnnn2CCc2ccccc2)CC1	18%	41*	-4%	-19%	46
CS(=O)(=O)N(CC(=O)N1CCN(Cc2ccccc2)CC1)c1ccccc1Br	x	1	5%	x	-5
CCOC(=O)NN=C1C[C@@H](O)[C@@H](O)[C@@H]2[C@H]3C(=O)N([C@@H](C)c4ccccc4)C(=O)[C@@H]3CC[C@@H]12	-22%[14.2 µM]	x	x	x	x
COc1ccc2nc(Nc3ccccc3)sc2c1	u	30*	-6%	u	60*
CCOc1ccc(-c2ccc(CO)o2)cc1N	x	x	x	-30%[46.1 µM]	x
CCN(CC)C(=O)CC(c1ccc(N(C)C)cc1)c1c(OC)cc(OC)c2c(-c3ccccc3)cc(=O)oc12 (stereo not given)	x	-2	22µM*	x	-6
NC(N)=NC1=NC(=O)C(Cc2ccccc2)S1 (stereo not given)	x	19*	8%	x	-2
COc1ccc(Nc2nc(C)c(-c3ccccc3)s2)cc1	u	59*	-13%	-27%	82*
O=C(c1cccc(-c2nnc(-c3ccccc3)o2)c1)N1CCCCCC1	u	37*	-5%	5%	102*
COC(=O)Cc1ccc2c3ccccc3n(C)c2c1	4%	25*	15%	5%	18
COc1cccc(C(=O)N/N=C(/CCC(=O)O)c2ccccc2)c1	u	52*	0%[2.32 µM]	-12%	+
Cc1ccc(NC(=O)c2ccc3c(c2)C(=O)N(c2cc(C)ccc2C)C3=O)nc1	x	29*	13%	x	68*
Cc1ccc(NC(=O)C(=O)NCC(c2cccnc2)N2CCN(c3ccccc3F)CC2)cc1Cl (stereo not given)	x	x	x	0%[46.1 µM]	x
CC(C)(C)c1ccc(COn2c(=O)c(-c3ccco3)[n+]([O-])c3ccccc32)cc1	u	19*	-5%	-7%	5
CC(C)c1ccc(NC(=O)C(c2ccc3c(c2)OCO3)N2CCN(C(=O)c3ccco3)CC2)cc1 (stereo not given)	2%	14	u	u	7
CC(OC(=O)CC1Sc2ccccc2NC1=O)C(=O)NC1CCCC1 (stereo not given)	13%[46.1 µM]	-4	12%	5%	-11
O=[N+]([O-])c1ccc(-n2cc(-c3ccccc3)nn2)cc1	x	14*	-2%	x	11
COCC1CCN(C(=O)c2cc(COc3cc(C)c(Cl)c(C)c3)on2)C1 (stereo not given)	x	72*	-9%	x	45*
O=C(CC(Nc1ccccc1)C(=O)O)c1ccccc1 (stereo not given)	-6%	37*	11%	u	139*
Cc1ccc(C)c(N2CCN(c3nc4ccccc4c(=O)n3-c3ccccc3)CC2)c1	-15%[46.1 µM]	x	x	11%[46.1 µM]	x
SMILES	MARV entry inh	CHX counter	AMA1 RON2 block	Lassa entry inh	Shiga toxin inh
O=C(O)/C=C/C(=O)Nc1ccc2nccnc2c1	23%[46.1 µM]	23*	-3%	9%	46
COc1ccc(/C(C)=N/NC(=O)C2C3CCCCC32)c(OC)c1 (stereo not given)	11%	12	2%	-25%	41*
Cc1onc(-c2ccccc2Cl)c1C(=O)NCc1nc(-c2ccc(C(F)(F)F)cc2)no1	u	1	12%	10µM*	10
Cc1ccc(S(=O)(=O)N2[C@H](CC(=O)c3cccs3)OC[C@@H]2C(C)C)cc1	x	x	-6%	x	x
COC(=O)c1c(-c2ccc(C)cc2)csc1NC(=O)C1CC=CCC1C(=O)O (stereo not given)	u	10	-2%	u	+
O=C(CSc1nc2ccccc2o1)Nc1nc2ccc(Br)cc2s1	u	22	33%	16%	93
CCC(=Nc1ccccc1O)C1=C(O)CC(c2ccccc2)CC1=O (stereo not given)	x	11*	-6%	x	34
Cc1nn2c(=O)cc(COC(=O)c3ccco3)nc2s1	x	x	x	-2%[46.1 µM]	x
COc1ccc(C(C(=O)Nc2ccc(F)cc2)N2CCN(c3cccc(C(F)(F)F)n3)CC2)cc1 (stereo not given)	x	x	-4%	x	x
CCCCCC1=CCC/C1=N\NC(=O)c1ccc2c(c1)OCO2	6%[46.1 µM]	19*	21%	x	27
CC(=O)c1cccc(N2Cc3ccccc3C2=NC(=O)CCl)c1	u	25*	1%	u	43
CC1CCc2c(C(=O)Nc3cccc(-c4nn[nH]n4)c3)csc2C1 (stereo not given)	x	19	-9%	x	40
